Data published in publication PMC5540273 (PLoS ONE, 2017).

What was measured:
Settings in all cases: concentration: 1 μM, replicates: in singlicate; n = 1
[1] = system: PDPK1
[2] = system: PFTAIRE2
[3] = system: T1, PFTK1
T1 construct: gene CDK14

[4] = system: PHKG1
[5] = system: PHKG2
[6] = system: PIK3C2B
[7] = system: PIK3C2G
[8] = system: PIK3CA
[9] = system: PIK3CB
[10] = system: PIK3CD
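Note: KINOMEscan kinase panel screen.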

Compound | %Inh [1] [%] | %Inh [2] [%] | %Inh [3] [%] | %Inh [4] [%] | %Inh [5] [%] | %Inh [6] [%] | %Inh [7] [%] | %Inh [8] [%] | %Inh [9] [%] | %Inh [10] [%]
COc1cccc(C2=C(Nc3cccc(C(=O)O)c3)C(=O)NC2=O)c1 [SB-390770] | 0 | 13 | 0 | 0 | 1 | 0 | 22 | 8 | 0 | 32
CCC(=O)c1c(-c2ccccc2)c2cc(Cl)ccc2c(=O)n1Cc1cc(C(=O)NC2CC2)n(C)n1 | 0 | 0 | 0 | 0 | 0 | 0 | 37 | 0 | 21 | 14
COc1cc2ncn(-c3cc(OCc4ccc(S(C)(=O)=O)cc4)c(C(N)=O)s3)c2cc1OC [GW869979] | 0 | 0 | 0 | 10 | 0 | 0 | 29 | 0 | 30 | 16
COc1ccc(-c2cc3c(C)nc(N)nc3n([C@H]3CC[C@H](OCCO)CC3)c2=O)cn1 | 0 | 0 | 0 | 7 | 0 | 98.1 | 98.1 | 100 | 100 | 96.6
COc1cc2ncn(-c3cc(OCc4ccncc4Br)c(C(N)=O)s3)c2cc1OC [GW854278] | 0 | 0 | 0 | 8 | 1 | 54 | 12 | 0 | 0 | 5
COc1cc(Nc2nccc(N3CCC(NC(=O)C4COc5ccccc5O4)C3)n2)cc(OC)c1OC (centres unmarked) [GSK1379761] | 2 | 2 | 26 | 12 | 18 | 10 | 0 | 0 | 0 | 42
CCc1nc(-c2cccc(C)c2)c(-c2ccncc2)s1 | 1 | 0 | 14 | 0 | 9 | 0 | 3 | 0 | 4 | 0
CCC(=O)c1c(-c2ccccc2)c2cc(Cl)ccc2c(=O)n1Cc1ccc(C(=O)O)cc1 | 0 | 0 | 0 | 0 | 0 | 0 | 0 | 0 | 3 | 0
CCCC(=O)Nc1n[nH]c2ncc(-c3cccc4ccccc34)cc12 [SB-642057] | 0 | 23 | 39 | 0 | 2 | 7 | 0 | 13 | 0 | 0
CCc1ccc(-c2ccc3c(c2)-c2nn(C)cc2S(=O)(=O)N3C)cc1 | 23 | 0 | 9 | 0 | 0 | 0 | 0 | 0 | 0 | 0
C[C@@H]1CC[C@H](C(=O)NC2CCCCC2)CN1c1cc(-c2ccc3c(N)n[nH]c3c2)nc(N)n1 [GSK2291363] | 95.3 | 26 | 27 | 0 | 17 | 0 | 0 | 0 | 0 | 0
CN1C(=O)C(Nc2ccccc2)=C(c2ccccc2)C1=O [SB-300079] | 0 | 0 | 1 | 11 | 0 | 0 | 16 | 25 | 0 | 0
Cc1ccc(Oc2ccc(Nc3ncnc4cc[nH]c34)cc2C)cn1 | 25 | 7 | 0 | 0 | 0 | 24 | 60 | 5 | 57 | 54
Cc1cccc(-c2cc(-c3c[nH]nc3-c3ccccn3)ccn2)c1 [GW679395] | 0 | 1 | 11 | 0 | 0 | 1 | 0 | 0 | 0 | 0
O=C(Nc1ccc2c(c1)OCO2)NC1CCN(c2ccnc(NCc3ccc(F)cc3)n2)CC1 [GSK1379859] | 0 | 10 | 14 | 0 | 0 | 0 | 0 | 0 | 0 | 0
CCCNC(=O)Nc1ccc(Oc2ncnc3ccn(C)c23)cc1 | 0 | 10 | 0 | 0 | 0 | 19 | 27 | 14 | 0 | 30
O=C(Nc1n[nH]c2nc(-c3ccccc3)c(Cl)cc12)C1CC1 [SB-734909] | 0 | 0 | 6 | 0 | 7 | 35 | 10 | 12 | 13 | 17
COc1cc2ncn(-c3cc(OCCCc4ccccc4)c(C(N)=O)s3)c2cc1OC [GSK205189] | 11 | 8 | 34 | 2 | 20 | 8 | 0 | 0 | 0 | 0

Compound | %Inh [1] [%] | %Inh [2] [%] | %Inh [3] [%] | %Inh [4] [%] | %Inh [5] [%] | %Inh [6] [%] | %Inh [7] [%] | %Inh [8] [%] | %Inh [9] [%] | %Inh [10] [%]
FC(F)(F)c1ccc(-c2ncn(CCCN3CCOCC3)c2-c2ccncc2)cc1 [SB-217780] | 0 | 40 | 0 | 1 | 4 | 0 | 0 | 0 | 4 | 0
Cc1nc(N(C)[C@H]2CN(C(=O)CC#N)CC[C@H]2C)c2cc[nH]c2n1 | 0 | 0 | 0 | 0 | 13 | 0 | 10 | 0 | 0 | 12
CCS(=O)(=O)c1ccc(OC)c(Nc2ncc(-c3ccc(F)cc3)o2)c1.Cl [GW591947] | 0 | 9 | 1 | 0 | 0 | 0 | 0 | 0 | 0 | 0
O=C(NCc1cccs1)c1cc(C(=O)c2c(Cl)cccc2Cl)c[nH]1 [GW823670] | 0 | 0 | 55 | 2 | 0 | 0 | 0 | 0 | 0 | 0
COc1ccc(-c2coc3ccc(-c4nnc(SCc5cccc(C#N)c5)o4)cc23)cc1 | 2 | 0 | 1 | 0 | 1 | 2 | 5 | 0 | 39 | 0
Nc1nc(N)c2nc(-c3ccccc3)[nH]c2n1 [SKF-12778] | 14 | 6 | 9 | 0 | 0 | 0 | 68 | 6 | 0 | 21
Nc1ncnc2c1ncn2-c1ccc(Cl)cc1 [AH2635] | 0 | 0 | 17 | 0 | 0 | 0 | 0 | 0 | 0 | 0
COc1cc2nccc(Nc3cccc(Oc4ccccc4)c3)c2cc1OC.Cl [GW284543] | 0 | 31 | 2 | 2 | 0 | 39 | 0 | 0 | 0 | 55
Cc1nnc(-c2ccc(C)c(-c3ccc(C(=O)O)cc3)c2)o1 [GW608005] | 4 | 11 | 0 | 2 | 0 | 0 | 3 | 0 | 0 | 6
CC(C)(C)c1ccc(C(=O)Nc2cn3cc(-c4ccccc4)ccc3n2)cc1 | 0 | 0 | 0 | 4 | 2 | 0 | 0 | 0 | 14 | 0
CCn1c(-c2ccoc2)nc2cnccc21 [SB-733887] | 0 | 15 | 0 | 0 | 0 | 6 | 0 | 0 | 0 | 0
COc1ccc(CNC(=O)NC2CCN(c3ccnc(Nc4ccc(F)cc4)n3)C2)cc1 (centres unmarked) [GSK1379706] | 0 | 0 | 1 | 7 | 0 | 0 | 0 | 2 | 0 | 8
O=C1NC(=O)C(c2ccccc2)=C1Nc1cccc(O)c1 [SB-390534] | 0 | 10 | 0 | 0 | 0 | 2 | 4 | 0 | 0 | 0
CCn1c(-c2nonc2N)nc2ccccc21 [SB-693162/GW549034] | 0 | 0 | 17 | 21 | 16 | 0 | 0 | 0 | 62 | 0
Nc1ncnc2c1ncn2-c1cccc2ccccc12 [SKF-97184] | 0 | 0 | 1 | 0 | 0 | 7 | 0 | 2 | 0 | 0
COC(=O)c1c(-c2ccccc2)c2cc(Br)ccc2c(=O)n1Cc1ccc(S(C)(=O)=O)cc1 | 0 | 7 | 0 | 24 | 13 | 7 | 11 | 7 | 28 | 0
O=C(NCCNc1ccnc(Nc2ccc(F)cc2)n1)Nc1ccc2c(c1)OCO2 [GSK1379882] | 0 | 25 | 0 | 8 | 7 | 7 | 0 | 7 | 0 | 0
